We go through 5 compounds from PubChem BioAssay (NCATS).

Records with an inconclusive call do not appear. Active and inactive are the calls of the source. Unless noted, the call rests on the fitted dose curve; in most records, active means well fitted curve in the direction sought with a large enough effect; inconclusive means small, poorly fitted or top-dose-only effect, or another doubt; inactive means no such curve, though single readings can be large; an effect the other way counts as inactive or inconclusive. Bounds are passed on as bounds.

The target of assay [1] is Lysosomal acid glucosylceramidase (Homo sapiens) (UniProt P04062). The assay is described as follows: Glucocerebrosidase-p2 (AID 348; in the data active means potency below about 10 µM; further: potency means the concentration at half of the fitted maximal effect). The following applies: purified GBA, blue fluorogenic substrate, 40 min. An outline of the steps: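 Compounds titrated from 0.6 nM upwards against 0.2 nM enzyme in pH 5.9 citric acid/KH2PO4, taurocholate, tween-20; blue fluorogenic substrate 80 uM, 40 min room temperature, stopped and read Ex 365/Em 440 for AC50.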
Lysosomal acid glucosylceramidase (Homo sapiens), sequence (P04062 whole entry, looked up): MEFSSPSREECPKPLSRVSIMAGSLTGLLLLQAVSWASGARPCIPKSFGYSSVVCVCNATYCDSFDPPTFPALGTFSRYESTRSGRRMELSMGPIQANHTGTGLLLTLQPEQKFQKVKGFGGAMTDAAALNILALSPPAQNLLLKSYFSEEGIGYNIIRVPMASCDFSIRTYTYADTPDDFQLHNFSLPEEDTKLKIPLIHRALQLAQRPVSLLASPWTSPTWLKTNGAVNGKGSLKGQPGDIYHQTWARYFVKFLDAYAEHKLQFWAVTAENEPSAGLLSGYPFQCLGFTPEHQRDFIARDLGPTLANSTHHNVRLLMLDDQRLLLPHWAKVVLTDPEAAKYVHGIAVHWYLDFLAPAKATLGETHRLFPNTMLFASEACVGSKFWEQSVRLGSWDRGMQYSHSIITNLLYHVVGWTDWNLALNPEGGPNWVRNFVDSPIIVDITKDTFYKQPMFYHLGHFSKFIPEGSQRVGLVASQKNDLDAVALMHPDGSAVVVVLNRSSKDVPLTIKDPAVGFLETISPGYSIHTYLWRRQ

Assay [2] concerns the target Cytochrome P450 1A2 (Homo sapiens) (UniProt P05177). Nature of the assay: p450-cyp1a2 (AID 410; calls by dose curve; further: potency means the concentration at half of the fitted maximal effect). The following applies: recombinant CYP1A2, luciferin-ME demethylation, luminescence; series mostly up to 57 µM. An outline of the steps:
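Luminescent readout of luciferin formed from Luciferin-ME by human CYP1A2; data normalized against complete inhibition by 57 uM furafylline. Enzyme 20nM, substrate 100uM at Km, 100mM KPO4 buffer, 60 min reaction at room temperature.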

Assay [3] is described as follows: NFAT Signaling Pathway (AID 444; active means well fitted curve in either direction with a large enough effect, not every such curve was filed as active;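 further: carbachol stimulus at about its EC50 of 1 µM final; on the % scale 0 is the no-effect control and ±100 the full control effect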). The following applies: Jurkat NFAT-bla M1, carbachol, beta-lactamase ratio, 5 h; at 7.69 µM (top of the series) unless noted. A digest of the protocol:
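Jurkat cells carrying an NFAT-driven β-lactamase reporter and co-transfected muscarinic M1 receptor were treated with compound plus carbachol (1 uM final, an EC50 level) for 5 h at 37 °C. CCF4 loading followed for 1 h at RT; 460/530 nm ratio gave %activity.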

Assay [4] is described as follows: Stat Signaling Pathway (AID 446; active means well fitted curve in either direction with a large enough effect, not every such curve was filed as active;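 further: ME-180 cervical cancer cells given 40 pM IL-6 alongside compound; SIE-controlled beta-lactamase reporter measured as 460/530 nm FRET emission ratio; on the % scale 0 is the no-effect control and ±100 the full control effect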). Particulars: ME-180 SIE beta-lactamase reporter, IL-6 stimulated, 5 h; at 7.69 µM (top of the series) unless noted. A digest of the protocol:
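Reporter line: ME-180 cervical carcinoma, SIE-beta-lactamase. Treatment: compound with 40 pM IL-6, 5 hrs, 37 C, in low-serum OPTI-MEM with 10 mM HEPES pH 7.3. Detection: 460/530 nm fluorescence.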

Assay [5] concerns the target Glucocorticoid receptor (Homo sapiens) (UniProt P04150). The assay is described as follows: GR-GFP Redistribution (AID 450;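 active means compounds whose dose series gives a full or clear partial fitted curve of increased nuclear translocation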; further: potency means the concentration at half of the fitted maximal effect). Particulars: U2OS GR-GFP nuclear translocation, laser cytometry, 2 h.
Assay [6] shares this target. Nature of the assay: GR-EFC Redistribution (AID 451; calls by dose curve; further: potency means the concentration at half of the fitted maximal effect). Particulars: CHO-K1 GR-EFC translocation, beta-gal luminescence, 2 h. An outline of the steps:
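CHO-K1 cells stably expressing nuclear-localized β-gal enzyme acceptor and GR fused C-terminally to the enzyme donor fragment; ligand-driven nuclear translocation restores β-gal by complementation. Compounds titrated up to 46 uM final, 2 h at 37 °C; luminescence read.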

The target of assay [7] is Mitogen-activated protein kinase 10 (Mus musculus) (UniProt Q61831). Nature of the assay: JNK3 AlphaScreen Assay (AID 530; active means well fitted curve in either direction with a large enough effect, not every such curve was filed as active;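 further: kinase came from lysate of stimulated human HepG2 cells; signal reports phosphorylation of biotinylated GST-cJun 1-79 at Ser73 with 10 µM ATP; on the % scale 0 is the no-effect control and ±100 the full control effect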). The following applies: JNK3 lysate, c-Jun phosphorylation; series mostly up to 57.1 µM. An outline of the steps: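 Inhibitors reduce antibody binding to phosphorylated biotin-cJun, lowering AlphaScreen luminescence. Lysates from HepG2 cells pre-activated by IL-1beta plus TNF-alpha supplied JNK3; compounds were titrated.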
In general terms: Alpha assays give light when donor and acceptor beads are brought close together.

For assay [8], the target named is 3',5'-cyclic-AMP phosphodiesterase 4B (Homo sapiens) (UniProt Q07343). Nature of the assay: qHTS Assay for Inhibitors of PDE-IV (AID 607; active means well fitted activation curve with a large enough effect in the main read-out, with a control signal flat, not every such curve was filed as active; further: % of control where 0% means no effect). The following applies: HEK293 ACTOne CNG channel cells, membrane potential fluorescence; series mostly up to 22.9 µM. An outline of the steps:
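Cell-based read-out of cAMP via a modified cyclic nucleotide-gated channel and membrane potential dye (535/590 nm) in HEK293 cells expressing PDE4 endogenously. Compounds tested up to 22.9 uM final; 100 uM RO 20-1724 reference.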
Background: In qHTS, concentration-response curves come from the screen itself.

Assay [9] deals with Cytochrome P450 3A4 (Homo sapiens) (UniProt P08684). Nature of the assay: qHTS Assay for Activators of Cytochrome P450 3A4 (AID 885). Further: nearly all actives have a fitted effect of over 65% in size. Particulars: recombinant CYP3A4, Luciferin-PPXE luminescence, 60 min; series mostly up to 57.1 µM. A digest of the protocol: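 Signal was normalized against complete inhibition by 57 uM ketoconazole. The reaction used 20nM CYP3A4 with 25uM Luciferin-PPXE, 10-min compound preincubation and a 60-min NADPH-supported step at RT.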
Cytochrome P450 3A4 (Homo sapiens), sequence (P08684 whole entry, looked up): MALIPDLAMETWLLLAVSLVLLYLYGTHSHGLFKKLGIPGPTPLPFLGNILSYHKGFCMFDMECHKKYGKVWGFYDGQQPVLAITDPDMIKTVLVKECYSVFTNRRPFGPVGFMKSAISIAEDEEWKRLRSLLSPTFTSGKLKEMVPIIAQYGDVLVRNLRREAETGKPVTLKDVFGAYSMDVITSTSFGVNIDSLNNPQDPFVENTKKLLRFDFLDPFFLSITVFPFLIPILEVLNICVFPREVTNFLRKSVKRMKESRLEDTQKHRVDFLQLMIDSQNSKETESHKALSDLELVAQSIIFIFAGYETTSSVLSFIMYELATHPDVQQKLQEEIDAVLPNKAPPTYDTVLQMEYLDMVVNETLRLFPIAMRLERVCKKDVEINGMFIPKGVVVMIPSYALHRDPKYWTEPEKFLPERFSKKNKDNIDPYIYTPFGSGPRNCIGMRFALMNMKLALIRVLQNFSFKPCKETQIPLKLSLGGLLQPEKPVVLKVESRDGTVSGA

The target of assay [10] is Cytochrome P450 2C19 (Homo sapiens) (UniProt P33261). The assay is described as follows: qHTS Assay for Inhibitors and Substrates of Cytochrome P450 2C19 (AID 899). Further: on the % scale 0 is the no-effect control and ±100 the full control effect; nearly all actives have a fitted effect of over 60% in size. The following applies: recombinant CYP2C19, luciferin-H EGE luminescence; series mostly up to 57.1 µM. An outline of the steps: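 Human CYP2C19 (5nM) with Luciferin-H EGE at 10uM (its KM) in 50mM KPO4 was preincubated with compound for 10 min at 37C. NADPH regeneration started a 60 min 37C reaction. Luciferin was read by luminescence, normalized to 57uM ketoconazole.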
Cytochrome P450 2C19 (Homo sapiens), sequence (P33261 whole entry, looked up): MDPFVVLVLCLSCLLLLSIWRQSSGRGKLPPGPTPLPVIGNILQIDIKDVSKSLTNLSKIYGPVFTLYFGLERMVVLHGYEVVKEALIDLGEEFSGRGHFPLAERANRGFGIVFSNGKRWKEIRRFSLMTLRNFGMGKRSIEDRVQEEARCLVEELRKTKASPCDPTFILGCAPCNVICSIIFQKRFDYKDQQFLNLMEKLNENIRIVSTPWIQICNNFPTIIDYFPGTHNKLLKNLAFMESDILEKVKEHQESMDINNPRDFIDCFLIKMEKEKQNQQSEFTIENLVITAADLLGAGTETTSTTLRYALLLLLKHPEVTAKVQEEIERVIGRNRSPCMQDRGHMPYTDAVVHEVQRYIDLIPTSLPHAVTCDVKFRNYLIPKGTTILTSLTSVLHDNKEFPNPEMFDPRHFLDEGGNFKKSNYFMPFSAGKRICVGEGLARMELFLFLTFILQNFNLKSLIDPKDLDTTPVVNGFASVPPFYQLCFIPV

A short description of assay [11]: qHTS Assay for Lipid Storage Modulators (AID 1519; calls by dose curve). The following applies: Drosophila S3 cells, BODIPY lipid droplet/cell ratio, laser cytometry, cells loaded with oleic acid; for activity change, negative = inhibition: at 57.5 µM (top of the series). An outline of the steps: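 Cells seeded at 5,000 per well were treated with compounds over a concentration series and loaded with oleic acid (400 uM, as added). Lipid droplet fluorescence (488 nm excitation, 500-530 nm channel) was read by laser-scanning cytometry and normalized to 20 uM Triacsin C.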

Assay [12] concerns the target Dual specificity protein kinase CLK4 (Homo sapiens) (UniProt Q9HAZ1). Nature of the assay: qHTS Assay for Inhibitors of CDC-like Kinase 4 (Kinase-Glo Assay) (AID 1770). Further: nearly all actives have a fitted effect of over 65% in size. Further: potency means the concentration at half of the fitted maximal effect. The following applies: recombinant Clk4, Kinase-Glo ATP depletion luminescence; series mostly up to 66.7 µM. A digest of the protocol:
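Clk4 25 nM, RS peptide 100 uM, ATP 1 uM, pH 7.5 Tris, 10 mM MgCl2, 2.5 mM DTT; 4.5 h RT; ATP depletion read by Kinase-Glo luminescence.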

Assay [13] has the same target. Nature of the assay: qHTS Assay for Inhibitors of CDC-like Kinase 4 (ADP-Glo Assay) (AID 1771). Further: nearly all actives have a fitted effect of over 70% in size. Further: potency means the concentration at half of the fitted maximal effect. The following applies: recombinant CLK4, ADP-Glo luminescence; series mostly up to 80 µM. An outline of the steps: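 Luminescence from ADP-Glo reports ADP produced by 25 nM Clk4 acting on 100 uM RS repeat peptide with 1 uM ATP over 1 hr at room temperature; residual ATP is depleted before ADP is converted to ATP for detection.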

Assay [14] has the same target. The assay is described as follows: qHTS Assay for Inhibitors of CDC-like Kinase 4 (ADP-FP Assay) (AID 1795). Further: nearly all actives have a fitted effect of over 60% in size. Further: potency means the concentration at half of the fitted maximal effect. The following applies: Transcreener ADP fluorescence polarization; series mostly up to 50 µM. A digest of the protocol: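 Kinase activity was followed as ADP output, converted from fluorescence polarization with a calibration curve. Reactions ran one hour at low ATP (1 uM) with RS peptide substrate.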

Assay [15] concerns the target Ubiquitin carboxyl-terminal hydrolase 1 (Homo sapiens) (UniProt O94782). Nature of the assay: Inhibitors of USP1/UAF1: Pilot qHTS (AID 504865).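 Further: rhodamine fluorescence freed from ubiquitin-rhodamine substrate followed over time; top concentration of the series differs between compounds; on the % scale 0 is the no-effect control and ±100 the full control effect; nearly all actives have a fitted effect of over 35% in size.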 Particulars: purified USP1/UAF1, Ub-rhodamine cleavage fluorescence; series mostly up to 54.9 µM. An outline of the steps:
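Enzyme-free wells gave the negative control, while test wells held 1nM USP1/UAF1 preincubated with compound for 15 min at room temperature. Ub-Rho at 150nM final started the reaction, and fluorescence at 480/540 nm was recorded kinetically.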

Assay [16] is described as follows: Primary qHTS for small molecule stabilizers of the endoplasmic reticulum resident proteome: Secreted ER Calcium Modulated Protein (SERCaMP) assay (AID 1508630). Further: on the % scale 0 is the no-effect control and ±100 the full control effect. The following applies: SH-SY5Y GLuc-SERCaMP (Gaussia luciferase released on ER calcium loss) secretion, thapsigargin, luminescence; series mostly up to 38.4 µM. An outline of the steps: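 GLuc-SERCaMP-expressing SH-SY5Y cells, pretreated 16 h with compound, are challenged with thapsigargin to empty ER calcium stores; after 4 h, coelenterazine is added directly to the medium and luminescence is imaged.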

Assay [17] is described as follows: AP1 Signaling Pathway (AID 357; active means well fitted curve in either direction with a large enough effect, not every such curve was filed as active; further: on the % scale 0 is the no-effect control and ±100 the full control effect). The following applies: ME-180 AP-1-bla reporter, EGF-induced, beta-lactamase ratio, 5 h; at 7.69 µM (top of the series) unless noted. An outline of the steps: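 ME-180 cells with beta-lactamase reporter under AP-1 response element, stimulated with EC50 EGF; compounds tested in titration series, 5 h at 37 °C. CCF4 substrate added 2.5 h at room temperature; 460/530 nm emission ratio gave %activity and AC50.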

Assay [18] in a line: qHTS Assay for Identification of Small Molecule Agonists for Hypoxia Response Element Signaling Pathway (AID 914; active means well fitted activation curve with a large enough effect in the signal ratio, with a control signal flat, not every such curve was filed as active; the % refers to the signal ratio; further: % of control where 0% means no effect). The following applies: ME-180 (cervical carcinoma) HRE-bla reporter, beta-lactamase ratio, CoCl2, 17 h; activation: stronger effect = higher value. A digest of the protocol: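 Read-out: CCF4 FRET ratio of 460nm to 530nm emission (excitation 405nm) after 2.5 hours at room temperature, taken from HRE-bla ME-180 cells that had been exposed to compound and EC50 CoCl2 for 17 hours.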

[19] abbreviates: measured here: cell count channel max response.
The mark [20] stands for this setting: measured here: lipid channel max response.

Ubiquitin carboxyl-terminal hydrolase 1 (Homo sapiens), sequence (O94782 whole entry, looked up): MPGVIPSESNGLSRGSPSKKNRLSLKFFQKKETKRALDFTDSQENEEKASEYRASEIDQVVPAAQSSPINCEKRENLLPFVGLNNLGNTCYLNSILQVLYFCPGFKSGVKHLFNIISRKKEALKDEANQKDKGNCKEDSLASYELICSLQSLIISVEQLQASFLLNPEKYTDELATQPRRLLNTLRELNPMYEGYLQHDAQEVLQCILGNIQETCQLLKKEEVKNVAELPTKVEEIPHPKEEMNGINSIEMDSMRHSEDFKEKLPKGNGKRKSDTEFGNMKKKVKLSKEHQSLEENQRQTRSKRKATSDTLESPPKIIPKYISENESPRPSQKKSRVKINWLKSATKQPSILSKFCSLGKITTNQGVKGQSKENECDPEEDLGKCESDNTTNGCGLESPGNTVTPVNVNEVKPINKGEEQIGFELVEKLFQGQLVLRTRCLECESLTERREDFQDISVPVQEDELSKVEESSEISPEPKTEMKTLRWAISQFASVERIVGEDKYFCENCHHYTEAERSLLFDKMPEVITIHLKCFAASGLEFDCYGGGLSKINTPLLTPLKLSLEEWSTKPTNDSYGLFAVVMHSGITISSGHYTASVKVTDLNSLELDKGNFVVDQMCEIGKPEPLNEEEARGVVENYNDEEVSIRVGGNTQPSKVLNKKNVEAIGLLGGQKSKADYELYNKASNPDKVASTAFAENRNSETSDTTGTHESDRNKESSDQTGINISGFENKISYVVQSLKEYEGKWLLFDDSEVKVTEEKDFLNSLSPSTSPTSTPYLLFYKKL
3',5'-cyclic-AMP phosphodiesterase 4B (Homo sapiens), sequence (Q07343 whole entry, looked up): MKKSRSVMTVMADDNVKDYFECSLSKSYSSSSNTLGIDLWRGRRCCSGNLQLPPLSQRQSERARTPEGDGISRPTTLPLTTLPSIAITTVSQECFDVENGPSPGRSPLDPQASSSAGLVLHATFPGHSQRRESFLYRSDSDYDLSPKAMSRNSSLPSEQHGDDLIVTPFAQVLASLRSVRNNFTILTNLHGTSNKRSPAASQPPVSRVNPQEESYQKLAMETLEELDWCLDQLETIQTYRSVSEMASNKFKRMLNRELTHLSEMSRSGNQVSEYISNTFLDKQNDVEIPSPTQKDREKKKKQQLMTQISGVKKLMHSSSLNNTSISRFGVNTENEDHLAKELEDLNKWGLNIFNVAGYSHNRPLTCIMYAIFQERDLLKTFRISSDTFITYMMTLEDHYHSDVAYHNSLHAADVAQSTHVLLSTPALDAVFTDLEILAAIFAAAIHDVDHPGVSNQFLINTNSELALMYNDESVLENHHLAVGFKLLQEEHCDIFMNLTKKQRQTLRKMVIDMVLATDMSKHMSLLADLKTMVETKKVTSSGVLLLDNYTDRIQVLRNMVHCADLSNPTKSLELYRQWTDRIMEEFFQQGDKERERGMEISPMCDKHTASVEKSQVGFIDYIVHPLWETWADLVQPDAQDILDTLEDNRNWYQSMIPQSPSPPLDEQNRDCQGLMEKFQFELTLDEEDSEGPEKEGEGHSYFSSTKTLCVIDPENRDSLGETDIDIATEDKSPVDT
Dual specificity protein kinase CLK4 (Homo sapiens), sequence (Q9HAZ1 whole entry, looked up): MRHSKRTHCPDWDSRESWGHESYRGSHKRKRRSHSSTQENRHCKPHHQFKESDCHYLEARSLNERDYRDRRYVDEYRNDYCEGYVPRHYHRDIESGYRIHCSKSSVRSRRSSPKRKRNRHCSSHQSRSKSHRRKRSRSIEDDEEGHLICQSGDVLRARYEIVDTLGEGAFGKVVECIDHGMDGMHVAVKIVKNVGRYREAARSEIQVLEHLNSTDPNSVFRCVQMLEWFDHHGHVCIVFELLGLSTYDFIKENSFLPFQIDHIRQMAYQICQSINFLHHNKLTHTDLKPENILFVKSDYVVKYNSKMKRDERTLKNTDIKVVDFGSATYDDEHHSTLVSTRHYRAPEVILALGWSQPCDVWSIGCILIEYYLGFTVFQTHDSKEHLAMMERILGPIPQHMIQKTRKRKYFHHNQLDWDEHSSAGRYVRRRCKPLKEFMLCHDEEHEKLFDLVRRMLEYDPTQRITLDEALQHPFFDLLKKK
Cytochrome P450 1A2 (Homo sapiens), sequence (P05177 whole entry, looked up): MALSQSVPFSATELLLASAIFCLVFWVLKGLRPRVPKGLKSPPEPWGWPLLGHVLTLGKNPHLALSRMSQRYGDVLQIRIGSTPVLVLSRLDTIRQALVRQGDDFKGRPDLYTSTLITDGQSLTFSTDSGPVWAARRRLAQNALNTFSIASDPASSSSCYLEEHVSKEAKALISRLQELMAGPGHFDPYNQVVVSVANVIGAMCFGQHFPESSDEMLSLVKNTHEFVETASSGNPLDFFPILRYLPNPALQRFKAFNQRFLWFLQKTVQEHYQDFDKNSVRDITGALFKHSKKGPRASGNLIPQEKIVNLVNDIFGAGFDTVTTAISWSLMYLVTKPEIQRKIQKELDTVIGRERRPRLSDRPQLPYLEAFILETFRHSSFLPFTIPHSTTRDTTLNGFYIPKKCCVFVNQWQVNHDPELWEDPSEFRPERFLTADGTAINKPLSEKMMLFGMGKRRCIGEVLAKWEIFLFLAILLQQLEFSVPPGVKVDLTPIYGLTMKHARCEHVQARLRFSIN
Glucocorticoid receptor (Homo sapiens), sequence (P04150 whole entry, looked up): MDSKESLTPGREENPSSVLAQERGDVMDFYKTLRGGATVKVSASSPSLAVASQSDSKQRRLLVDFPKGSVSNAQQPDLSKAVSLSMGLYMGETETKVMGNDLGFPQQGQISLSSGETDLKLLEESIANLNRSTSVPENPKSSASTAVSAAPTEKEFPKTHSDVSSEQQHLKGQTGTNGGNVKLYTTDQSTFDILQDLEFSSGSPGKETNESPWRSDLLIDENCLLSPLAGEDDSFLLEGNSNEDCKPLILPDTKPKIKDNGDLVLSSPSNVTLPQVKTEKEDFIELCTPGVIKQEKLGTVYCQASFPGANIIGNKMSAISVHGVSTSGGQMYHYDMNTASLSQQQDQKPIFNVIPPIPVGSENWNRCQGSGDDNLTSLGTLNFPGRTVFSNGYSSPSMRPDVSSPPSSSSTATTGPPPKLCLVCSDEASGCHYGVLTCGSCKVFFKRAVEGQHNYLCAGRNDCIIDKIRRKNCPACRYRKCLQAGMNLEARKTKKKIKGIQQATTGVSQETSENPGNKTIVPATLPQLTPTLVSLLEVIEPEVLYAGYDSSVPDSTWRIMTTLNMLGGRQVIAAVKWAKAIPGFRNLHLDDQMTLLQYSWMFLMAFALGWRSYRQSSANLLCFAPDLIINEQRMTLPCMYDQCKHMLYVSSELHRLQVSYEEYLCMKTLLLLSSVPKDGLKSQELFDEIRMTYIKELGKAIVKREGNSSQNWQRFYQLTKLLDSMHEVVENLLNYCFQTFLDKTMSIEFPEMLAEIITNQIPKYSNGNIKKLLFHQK

Regarding `Cc1noc(C)c1-c1cc(NCc2cccs2)ncn1`, the Potency in assay [1] was > 11.4 µM (inactive); in [2], 0.794 µM (active); in [5] it was > 46 µM (inactive); in [6], > 46 µM (inactive); in assay [12], 11.2 µM (active); in assay [13], 10 µM (active). In [14], the Potency was 14.1 µM (active). For the same compound, the activity change, negative = inhibition in assay [3] is -7.58% (inactive); in assay [11], 5.54% (inactive). In assay [4], the activity, negative = inhibition was 7.7% (inactive). For the same compound, the compound was classed as inactive in assay [7]. For the same compound, the Potency entry in [8], in [9], in assay [10], in [15] and in [16] was “inactive” in each case. The values for the max response in assay [11] (setting [19]) and in [11] (setting [20]) were 20.5% and 27.7%, respectively.
Consider `COc1cccc(Cn2c(=O)c(C)nc3cnc(OC)nc32)c1`, for which the Potency was > 11.4 µM (inactive) in assay [1], > 9.22 µM (inactive) in assay [5] and > 46 µM (inactive) in [6]. Further, the figures for the activity change, negative = inhibition in [17], in assay [3] and in assay [11] were -5.98% (inactive), 5.79% (inactive) and 5.06% (inactive), respectively. Also, the activity, negative = inhibition in assay [4] was -2.86% (inactive). In addition, the outcome in assay [7] was inactive. Besides, the Potency result in [8], in assay [12], in assay [13], in assay [14] and in assay [16] was “inactive” in each case. Also, in assay [18], the activation was 12.8% (inactive). Also, the results for the max response in assay [11] (setting [19]) and in [11] (setting [20]) were 15.1% and 19.3%, respectively.
Turning to `COCCn1c(=O)c(C)nc2cnc(Oc3ccc(OC)cc3)nc21`, the Potency in [1] was > 11.4 µM (inactive); in assay [2] it was 15.8 µM (active); in assay [5], > 9.22 µM (inactive). For the same compound, the figures for the activity change, negative = inhibition in assay [3] and in assay [11] were 7.53% (inactive) and 1.21% (inactive), respectively. Also, the activity, negative = inhibition in assay [4] is -8.21% (inactive). Further, in [7], the outcome was inactive. The Potency result in [8], in assay [9], in assay [12], in assay [13], in assay [14] and in [15] was “inactive” each time. Moreover, the Potency entry in assay [16] is “inactive”. Besides, the max response in assay [11] (setting [19]) is 29.1%; in [11] (setting [20]), 27.3%.
With `COc1ccc(-n2c(=O)c(-c3cccs3)nc3cnc(N4CCOCC4)nc32)cc1`, the Potency in [1] is > 11.4 µM (inactive); in assay [2], 12.6 µM (active); in [5], > 9.22 µM (inactive); in [6] it was > 46 µM (inactive). In addition, the activity change, negative = inhibition in [3] is -15.7% (inactive); in assay [11], 5.16% (inactive). Also, the call in assay [7] was inactive. The Potency result in [8], in [9], in assay [12], in assay [13], in assay [14] and in [15] was “inactive” each time. Besides, in assay [16], the Potency entry is “inactive”. For the same compound, the results for the max response in assay [11] (setting [19]) and in assay [11] (setting [20]) were 28.1% and 27.2%, respectively.
For `COCCn1c(=O)cnc2cnc(Nc3cccc(OC)c3)nc21`, the Potency is > 11.4 µM (inactive) in assay [1]; 0.794 µM (active) in [2]; > 9.22 µM (inactive) in assay [5]; > 46 µM (inactive) in [6]; 2.24 µM (active) in [12]; 1.78 µM (active) in assay [13]. Also, the Potency in assay [14] is 1.26 µM (active). The activity change, negative = inhibition was -0.925% (inactive) in [3] and -15.5% (inactive) in assay [11]. Also, the compound was classed as inactive in assay [7]. Moreover, the Potency result in [8], in [15] and in assay [16] was “inactive” in each case. Also, the max response is -13.4% in assay [11] (setting [19]) and -29.7% in [11] (setting [20]).
